# Experimental data taken from PubChem BioAssay AID2308 (National Center for Advancing Translational Sciences (NCATS), 2010).
# Records with an inconclusive call do not appear. A call without a number means that no potency is given here. The source made the active and inactive calls. The call rests on the fitted dose curve; in most records, active means well fitted curve in the direction sought with a large enough effect in the signal ratio (not every such curve was filed as active); inconclusive means small, poorly fitted or top-dose-only effect, or a change in a side signal; inactive means no such curve, though single readings can be large or run the other way; the % refers to the signal ratio.
# Target: Inositol monophosphatase 1 (Rattus norvegicus) (UniProt P97697)
# Experiment: Confirmation Assay for Identifying the Cell-Membrane Permeable IMPase Inhibitors
# Conditions: CHO-M1 cells, carbachol-stimulated IP1 accumulation, HTRF ratio; series mostly up to 41.5 µM
# From the text: NIH Chemical Genomics Center [NCGC] NIH Molecular Libraries Probe Production centers Network [MLPCN] MLPCN Grant: X01 MH082413-01 Assay Submitter (PI): Wei Zheng NCGC Assay Overview: Lithium has been widely used for the treatment of bipolar disorder. But lithium has a narrow therapeutic index and it can cause side effects such as thirst, weight gain, tremor, polyuria and memory problems. Although the mechanism for lithium action in treatment of bipolar disorder is still not fully understood, inhibition of inositol monophosphatase (IMPase) and the subsequent depletion of the inositol pool in living cells have been implicated as the primary therapeutic benefit of lithium therapy. Therefore, a selective IMPase inhibitor with reduced side effects might be a good drug candidate to replace lithium for the treatment of bipolar disorder. Several IMPase inhibitors have been discovered previously. However, they are not suitable for therapeutic use because of their poor cell membrane penetrability or oral bioavailability; the development of new cell-permeable IMPase inhibitors is needed. IMPase catalyzes the hydrolysis of inositol-1-phosphate (IP1) to release free inositol. Binding of an agonist to a Gq coupled GPCR results in the activation of PLC, which hydrolyzes the PIP2 to form inositol-1,4,5-trisphosphate (IP3) and diacyl glycerol (DAG). While DAG activates protein kinase C (PKC), IP3 triggers the elevation of intracellular free Ca2+. The IP3 is very rapidly inactivated by hydrolysis to IP2, IP1 and then inositol by a series of enzymes including IMPase. Free inositols are used for synthesis of PI and thus start another inositol cycle. To identify new cell-permeable IMPase inhibitors, we developed a cell-based IMPase assay in which the cytosolic IP1 is measured by a time-resolved fluorescence resonance energy transfer (TR-FRET) assay. In this assay, an IP1 specific antibody is used to detect the labeled IP1 tracer. When the cell lysate contains the elevated IP1 due to the inhibition of IMPase, the TR-FRET between the labeled antibody and IP1 tracer is disrupted resulting in a reduction in the total signal. Since the TR-FRET is used, this cell-based assay is a homogenous assay without cell wash and medium change that is suitable for assay miniaturization and HTS.
# NCGC IMPase Assay Protocol Summary A Chinese hamster ovary (CHO) cell line stably expressing the M1 receptor (CHO-M1) was obtained from ATCC and maintained in F-12 Kaighn's media (Invitrogen, Carlsbad, CA, 21127) supplemented with 10 % FBS, 100 units/ml penicillin, 100 ug/ml streptomycin and 250 ug/ml geneticin at 37C, 5% CO2 in a humidified atmosphere. Before the assay, aliquots of cells were frozen and stored at -135C. The assay was performed in 1536-well format. Data are reported for both the ratio of the two emission wavelengths, and also for the component 'donor' channel, Em2=620. Data were normalized to the controls for basal activity (DMSO only) and 100% inhibition (18.4 mM LiCl). AC50 values were determined from concentration-response data modeled with the standard Hill equation. IMPase 1536-well assay protocol: (1) Plate 4 ul/well (2000 cells) of cell suspension from frozen CHO-M1 Cells in white, tissue culture treated 1536-well plates that are cultured at 37C, 5 % CO2 for 16 to 30 hours. (2) Add 23 nl/well of compound in DMSO solution. The final titration for each compound was between 0.6 nM and 46 uM. […]
# Inositol monophosphatase 1 (Rattus norvegicus), sequence (P97697 whole entry, looked up): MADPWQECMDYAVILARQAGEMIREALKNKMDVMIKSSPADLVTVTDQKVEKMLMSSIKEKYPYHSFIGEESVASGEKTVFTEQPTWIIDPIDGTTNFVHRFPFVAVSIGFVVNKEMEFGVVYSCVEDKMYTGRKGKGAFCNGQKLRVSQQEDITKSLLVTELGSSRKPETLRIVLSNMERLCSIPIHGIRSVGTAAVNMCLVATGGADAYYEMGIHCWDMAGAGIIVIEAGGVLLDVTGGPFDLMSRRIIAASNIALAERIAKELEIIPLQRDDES
row,Compound,Potency
1,COc1cccc(NC(=O)CN(C)C(C)C(=O)Nc2cc([N+](=O)[O-])ccc2Cl)c1 (stereo unspecified),inactive
2,COc1ccc(N2CSC3=C(C#N)C(c4cccs4)CC(=O)N3C2)cc1 (stereo unspecified),inactive
3,O=P(O)(OCc1ccccc1)OCc1ccccc1,inactive
4,CCc1c(C)nc2c(OC)cccc2c1SCCC(=O)O,inactive
5,O=C(NC1CCS(=O)(=O)C1)C1C2CC3CC(C2)CC1C3 (stereo unspecified),inactive
6,COc1ccc2oc(-c3ccccc3)c(C(N)=O)c2c1,inactive
7,COc1ccc(/C=C2\CCCC3C2=NN(C(=O)c2ccco2)C3c2ccc(OC)c(OC)c2)cc1OC (stereo unspecified),inactive
8,N#Cc1c(-c2ccc(Br)cc2)nc2n(c1=O)CCCS2,inactive
9,Cc1ccc(-c2c(C(=O)Nc3ccccc3C)c(C)[nH]c(=S)c2C#N)o1,inactive
10,N#CCN1CCC(c2cc(-c3ccco3)n[nH]2)CC1,inactive
11,[Li+],708 µM (active)
12,CC1(C)Cc2c(ccc3ccccc23)C2=C(C(=O)N3CCCC3)C(=O)C(=O)N21,inactive
13,C[N+](C)(CCCCCC[N+](C)(C)CCCN1C(=O)c2cccc3cccc(c23)C1=O)CCCN1C(=O)c2cccc3cccc(c23)C1=O,inactive
14,N#CC1=C(N)Oc2n[nH]c(-c3ccccn3)c2C1c1c(F)cccc1Cl (stereo unspecified),inactive
15,COc1ccc(C2c3c(ncn(CCN4CCOCC4)c3=N)Oc3ccc4ccccc4c32)cc1OC (stereo unspecified),inactive
16,CC(=O)C1=C(O)C(=O)N(Cc2ccco2)C1c1ccccc1F (stereo unspecified),inactive
17,CNC(=O)c1ccc(NC(=O)/C=C/c2cccc(F)c2)cc1,inactive
18,CCOC(=O)c1cc2c(=O)n3ccccc3nc2n(Cc2ccco2)c1=NC(=O)c1cccnc1,inactive
19,CC(C)(C)c1ccc(-c2nnc3sc(-c4ccccn4)nn23)cc1,inactive
20,O=C(CCC(=O)c1cccs1)NCc1cccnc1,inactive
21,O=C(NCCCn1ccnc1)c1cc(-c2ccncc2)nc2ccccc12,inactive
